Experimental data as given in PubChem BioAssay AID686979 (National Center for Advancing Translational Sciences (NCATS), 2013).
The campaign covered roughly 420,000 compounds. About 50,000 (12%) were called active. Not shown: some 26% with an inconclusive outcome. The entries come from a sample that favours actives as a whole. A number with no mark means an inactive call. Calls come from the whole dose curve; as a rule, active = well fitted inhibition curve with a large enough effect; inconclusive = small, poorly fitted or top-dose-only effect; inactive = flat fitted curve, though single readings scatter.

Assay: qHTS for Inhibitors of human tyrosyl-DNA phosphodiesterase 1 (TDP1): qHTS in cells in presence of CPT; note: nearly all actives have a fitted effect of over 55% in size
Conditions: chicken DT40 Tdp1-/-;hTDP1 cells + 20 nM CPT, ATP luminescence, 48 h; series mostly up to 46.2 µM; activity change, negative = growth inhibition: at the top concentration
Outline: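 Chicken DT40 Tdp1-/- cells stably complemented with human TDP1 were seeded at 400 cells/well in medium containing 20 nM camptothecin, exposed to pin-transferred compounds, and grown at 37 °C for at least 48 hr. Viability was read as ATP luminescence.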
% is set by controls: 0 for no effect and ±100 for the full control effect; potency is the fitted concentration of half-maximal effect.

Compound | activity change, negative = growth inhibition [%] | Potency
CCS(=O)(=O)N1CCC(n2c(C)nc3cccnc32)CC1 | 7.09 | –
Cc1nc2cnc(Nc3ccccc3)nc2n(C[C@H]2CCCO2)c1=O | 5.94 | –
Nn1c(SCC(=O)Nc2nccs2)nnc1-c1ccco1 | 7.48 | –
Cn1c(SCC(=O)Nc2ccc(N3CCOCC3)cc2)nnc1C(F)(F)F | -0.589 | –
Cn1cccc1/C=N/NC(=O)c1ccc(OC(F)(F)C(F)F)cc1 | -5.47 | –
O=C(COC(=O)c1ccccc1)Nc1ccccc1Sc1ccccc1 | -2.56 | –
O=C(NCCc1ccc2c(c1)OCCO2)c1cc2ccccc2o1 | – | 16.4 µM (active)
Cc1ccc(C)c(N2CCN(C(=O)Cn3ncn4cccc4c3=O)CC2)c1 | -24.7 | –
Cc1cccc(C)c1NC(=O)C(c1ccccc1)N1CC(=O)Nc2ccccc21 (stereo not drawn) | -26.6 | –
CCN(CC(=O)NCC(=O)Nc1cccc(C)c1C)Cc1ccccc1 | -19.9 | –
COc1ccc(N2CCN(C(=S)Nc3ccc(S(N)(=O)=O)cc3)CC2)cc1 | -27.4 | –
CCOC(=O)C1CCCN(S(=O)(=O)c2ccc(-n3cnnn3)c(C)c2)C1 (stereo not drawn) | -25.7 | –
CC(NC(=O)CCc1cn(Cc2ccccc2Cl)c2ccccc12)c1ccccc1 (stereo not drawn) | – | 20.6 µM (active)
COc1ccc(/C=C/c2nnc(NC(=O)C(C)C)s2)cc1 | -1.28 | –
COc1ccc(-c2ccc(Nc3ccc(S(=O)(=O)N4CCCC4)cc3)nn2)cc1OC | – | 16.4 µM (active)
COc1ccc(/C=N/N=C2/C(=O)Nc3ccccc32)cc1O | -26.3 | –
Cc1ccc(NC(=O)CCC(=O)N/N=C/c2ccco2)c(C)c1 | 18.1 | –
CCC(C(=O)NC1CCCC1)N(C(=O)Cn1nnc(-c2ccc(C)o2)n1)c1ccc(OC)c(OC)c1 (stereo not drawn) | 4.9 | –
CC(c1ccccn1)N(CCN(C)C)C(=S)Nc1ccccc1F (stereo not drawn) | -0.383 | –
O=C(N/N=C/c1ccccn1)C12CC3CC(CC(C3)C1)C2 | -3.23 | –
CCc1ccc(NC(=O)N2CCc3ccccc3C2)cc1 | -21.3 | –
O=C(/C=C/[C@H]1O[C@@H](n2ccc(=O)[nH]c2=O)[C@H](O)[C@@H]1O)NCc1ccccn1 | 2.63 | –
Cc1c(Cl)cccc1NC(=O)C(=O)NCCc1csc2nc(-c3ccccc3F)nn12 | – | 18.4 µM (active)
COc1ccc(N2CCN(C(C)=C3C(=O)c4ccccc4C3=O)CC2)cc1 | -17.9 | –
COc1ccccc1CNC(=O)CSc1nc(=O)n(Cc2ccncc2)c2c1CCC2 | -0.437 | –
FCOC(C(F)(F)F)C(F)(F)F | 7.71 | –

Compound | activity change, negative = growth inhibition [%] | Potency
Nc1[nH]c(C(=O)c2ccccc2)c(-c2ccc(Br)cc2)c1C(=O)NC1CC1 | -9.96 | –
CC(C)CNC(=S)NNC(=O)c1ccccc1OC(F)F | 3.45 | –
COc1ccc(CN2CN(C(C)C)CSC2=S)cc1 | – | 2.91 µM (active)
COc1cccc(NC(=O)CN(C)C(=O)c2cc(Cl)nc3ccccc23)c1 | -8.6 | –
Cc1cccc(C(=O)Nc2ccc(C(=O)N/N=C/c3cccc(C)n3)cc2)c1 | -21.6 | –
O=C1C(=O)N(CCCN2CCOCC2)C(c2ccc([N+](=O)[O-])cc2)/C1=C(\O)c1ccc2c(c1)OCCO2 (stereo not drawn) | -2.39 | –
O=C(Nc1ccc(S(=O)(=O)N2CCOCC2)cc1)C1CCN(S(=O)(=O)c2ccc(Cl)cc2)CC1 | – | 16.4 µM (active)
Cc1ccc(CNC(=O)C(=O)c2cn(CC(=O)N3CCOCC3)c3ccccc23)cc1 | 6.23 | –
Nc1ncnc2nnsc12 | -10.5 | –
COc1cc(NC(=O)CSc2nc3nc(C)c(Cc4ccc(C)cc4)c(C)n3n2)cc(OC)c1OC | – | 13 µM (active)
O=C(COC(=O)c1cccs1)NCc1cccs1 | 2.73 | –
Cc1ccc(NC(=O)c2sccc2C)cc1[N+](=O)[O-] | 5.4 | –
Cc1ccc(-c2noc(CSc3nnnn3-c3ccccc3)n2)cc1 | -3.52 | –
O=C(NN=Cc1ccc(N2CCOCC2)cc1)c1cc2ccccc2cc1O | -27.4 | –
Fc1ccc(NC(=S)N2CCc3[nH]c4ccccc4c3C2)cc1 | -0.771 | –
Cc1ccc(CNC(=O)CCC(=O)N2Cc3ccccc3Oc3ncccc32)cc1 | -16.5 | –
O=C(NCC(c1cccnc1)N1CCc2ccccc21)c1cccc(C(F)(F)F)c1 (stereo not drawn) | – | 16.4 µM (active)
O=C(CCC(=O)OCc1cccc(C(=O)Oc2ccccc2)c1)Nc1cccc2ccccc12 | -26.9 | –
CNS(=O)(=O)c1ccc2c(c1)[nH]c(=S)n2C | -9.52 | –
COc1ccc2ccn(C)c2c1 | 2.6 | –
COc1ccc(O)c(C(=O)c2cnc3c(c2)c(-c2ccc(F)cc2)c(C#N)c(=O)n3C)c1 | -34.5 | –
CCNC(=O)Cn1nc(C)n2c(cc3c(OC)cccc32)c1=O | 7.15 | –
COc1cc2[nH]c(=O)n(Cc3ccc(C(=O)NC4CCN(Cc5ccccc5)CC4)cc3)c(=O)c2cc1OC | -25.7 | –
COc1ccc(S(=O)(=O)N2CCC(C(=O)OCC(=O)c3ccccc3)CC2)cc1[N+](=O)[O-] | 1.81 | –
COc1ccc(NC(=O)CSCc2ccc([N+](=O)[O-])cc2)cc1OC | -9.99 | –
Cc1cnc(C)c(-c2cc(F)c3c(c2)CC(CNC(=O)c2cccc(Cn4cccn4)c2)O3)n1 (stereo not drawn) | -5.96 | –

Compound | activity change, negative = growth inhibition [%] | Potency
CN(C)c1ccc(/C=N/N(Cc2ccccc2)c2ccccc2)cc1 | 5.33 | –
C=CCOc1nc2c(c(=O)n(C)c(=O)n2C)n1Cc1ccc(Cl)cc1Cl | – | 18.4 µM (active)
CCc1nnc(NC(=O)C2CCCN2S(=O)(=O)c2ccccc2)s1 (stereo not drawn) | -10.1 | –
CCC(=O)c1ccc(OCC(=O)OCC(=O)N2CCc3ccccc3C2)cc1 | -2.43 | –
CCCOc1ccc(Cc2c(O)nc(SC)[nH]c2=O)cc1C | -3.97 | –
COc1ccc(Cl)cc1NC(=O)CCn1c(=O)c2cccn2c2ccccc21 | – | 20.6 µM (active)
COc1ccc(S(=O)(=O)N2CCOCC2)cc1NC(=O)Cc1coc2cc(C)ccc12 | -12.2 | –
O=C(NNC(=O)c1ccc2ccccc2c1)c1ccc(Cl)cc1 | -9.35 | –
O=C(OCc1nnc(-c2ccccc2)o1)c1ccc2c(c1)C(=O)N(CCc1ccccc1)C2=O | -12.9 | –
COc1ccc2c(c1)c(C(=O)N/N=C/c1cccs1)c(C)n2C | – | 9.2 µM (active)
Cc1ccc(F)cc1NC(=O)c1cccc(N(C)C)c1 | 4.84 | –
COc1ccccc1NC(=O)COC(=O)COc1ccccc1F | 1.41 | –
Cc1ccc(C(=O)NCC(=O)OCC(=O)Nc2cccc(S(=O)(=O)N3CCCC3)c2)cc1C | -26.5 | –
c1csc(-c2nc(-c3ccncc3)no2)c1 | 1.73 | –
N#CC1(Nc2ccc3c4c(cccc24)CC3)CCCCC1 | -7.33 | –
CSCCC(NS(=O)(=O)c1ccc(C)cc1)C(=O)N1CCCC1 (stereo not drawn) | 1.59 | –
Cc1cccn2c(=O)c3cc(C(=O)NC4CCCCC4)sc3nc12 | -26.2 | –
Cc1cc2ccccc2n1CCC(=O)O | 10.1 | –
Cc1noc(C)c1NC(=O)Nc1ccc2c(c1)C(=O)N([C@H](C)CO)C[C@H](C)[C@@H](CN(C)S(=O)(=O)c1cn(C)cn1)O2 | -2.21 | –
CC(NCC(=O)Nc1ccccc1C(=O)NC1CC1)c1ccccc1Cl (stereo not drawn) | 1.01 | –
O=C(/C=C/c1c(F)cccc1Cl)Nc1nn[nH]n1 | 10.1 | –
CCC(=O)Nc1nc(OC)cc(OC)n1 | -1.67 | –
CCCCSCCCNC(=O)C1CCC(CNS(=O)(=O)c2ccc(NC(C)=O)cc2)CC1 (stereo not drawn) | -22.3 | –
COc1ccc(NC(=S)NCCNC(C)=O)cc1 | -3.51 | –
Oc1ccccc1/C=N/n1c(-c2cccs2)n[nH]c1=S | -9.02 | –
Cc1ccccc1S(=O)(=O)N1[C@@H](c2cccc(Cl)c2)C(C(=O)OC(C)(C)C)=CC[C@H]1c1ccc(Cl)cc1 | – | 20.6 µM (active)

Compound | activity change, negative = growth inhibition [%] | Potency
CCCc1nc(N2CCN(C)CC2)c2sc(=S)n(-c3ccccc3)c2n1 | – | 18.4 µM (active)
COc1ccc(C2NC(=S)NC3=C2CCc2ccccc23)cc1OC (stereo not drawn) | -8.49 | –
O=C(Nn1cc(C(=O)N2CCN(c3ccccc3F)CC2)c2ccccc2c1=O)c1cnccn1 | – | 14.6 µM (active)
COc1ccc(C(C(=O)NCc2ccccc2)n2c(=O)c(-c3ccccc3)nc3ccccc32)cc1 (stereo not drawn) | – | 14.6 µM (active)
O=C(CCc1ccccc1)NCc1ccc2c(c1)CCN2C(=O)c1ccccc1 | – | 10.3 µM (active)
O=C(O)c1ccc(S(=O)(=O)c2ccccc2)s1 | 25.9 | –
CN(C)S(=O)(=O)c1cccc(C(=O)OCC(=O)N2CCCC2=O)c1 | -12.8 | –
CC(=O)Nc1cc2ccc(OC(C)=O)cc2oc1=O | -18.9 | –
NC(c1csc(NC(=O)Nc2cccc(C(F)(F)F)c2)n1)C1CCCCC1 (stereo not drawn) | – | 20.6 µM (active)
Cc1cc(NC(=O)CSc2ncc(C(F)(F)F)cc2Cl)no1 | 2.58 | –
O=C1c2ccccc2C(=O)N1CCCCCCN1C(=O)c2ccccc2C1=O | -18 | –
Cc1onc(-c2ccccc2)c1C(=O)N=C(N)c1ccc(Cl)cc1 | 0.615 | –
Cc1ccc(C)c(S(=O)(=O)N2CCN(c3ncnc4sccc34)CC2)c1 | – | 11.6 µM (active)
CC1=C(C(=O)Nc2ccccc2)C(c2ccc(C)cc2)n2nc(SCc3ccccc3C)nc2N1 (stereo not drawn) | 3.41 | –
O=C(NCc1ccco1)c1ccc(CS(=O)(=O)Cc2ccc(F)cc2)o1 | -9.49 | –
Cc1ccc2nc(N3CCN(C(=O)c4ccco4)CC3)sc2c1 | 7.4 | –
CCCCNC(=O)Cn1nc(C)c(S(=O)(=O)N2CCOCC2)c1C | -16.1 | –
CCC(=O)N(Cc1ccccc1)c1ccccn1 | -1.38 | –
CCOc1c(OC)cccc1C(=O)NCC1(c2ccccc2)CCCC1 | – | 5.8 µM (active)
C=CCNC(=O)C1CC2c3ccccc3C1c1ccccc12 (stereo not drawn) | -16.5 | –
O=C(COc1ccc2ccc(=O)oc2c1)NCC(O)c1ccccc1 (stereo not drawn) | 9.18 | –
CCN1C(=O)N[C@@H](c2ccccc2)[C@H](C(C)=O)[C@H]1C | -20 | –
CCC(C)N(C(=O)CSc1nnnn1-c1ccccc1OC)C1CCS(=O)(=O)C1 (stereo not drawn) | -22.6 | –
CCOC(=O)C1CCN(C(=O)CN2C(=O)NC(C)(c3ccc4cc(OC)ccc4c3)C2=O)CC1 (stereo not drawn) | – | 18.4 µM (active)
COC(=O)c1cc(NC(=O)Cc2ccccc2[N+](=O)[O-])ccc1Cl | -7.47 | –
